According to PubChem BioAssay (EPA / NIEHS):
“And” between values parts separate entries of the source, which are not always exact repeats. Equal values may be shown once. Results filed as inconclusive are left out. The source made the active and inactive calls. Rule for the calls: active = hit-call score of the fitted dose curve at least 0.9, where 1 is the maximum; inconclusive = response in the unintended direction; inactive = score below 0.9.

These compounds were tested against human Tyrosine Protein Kinase Receptor Tie-2 (Tie2), TEK (gene 7010) (UniProt Q02763) (assay: NVS_ENZ_hTie2: NovaScreen (NVS) Enzymatic Assay for human Tyrosine Protein Kinase Receptor Tie-2 (Tie2) (AID 2283225)).
Sequence of human Tyrosine Protein Kinase Receptor Tie-2 (Tie2), TEK (gene 7010) (Q02763 whole entry, looked up): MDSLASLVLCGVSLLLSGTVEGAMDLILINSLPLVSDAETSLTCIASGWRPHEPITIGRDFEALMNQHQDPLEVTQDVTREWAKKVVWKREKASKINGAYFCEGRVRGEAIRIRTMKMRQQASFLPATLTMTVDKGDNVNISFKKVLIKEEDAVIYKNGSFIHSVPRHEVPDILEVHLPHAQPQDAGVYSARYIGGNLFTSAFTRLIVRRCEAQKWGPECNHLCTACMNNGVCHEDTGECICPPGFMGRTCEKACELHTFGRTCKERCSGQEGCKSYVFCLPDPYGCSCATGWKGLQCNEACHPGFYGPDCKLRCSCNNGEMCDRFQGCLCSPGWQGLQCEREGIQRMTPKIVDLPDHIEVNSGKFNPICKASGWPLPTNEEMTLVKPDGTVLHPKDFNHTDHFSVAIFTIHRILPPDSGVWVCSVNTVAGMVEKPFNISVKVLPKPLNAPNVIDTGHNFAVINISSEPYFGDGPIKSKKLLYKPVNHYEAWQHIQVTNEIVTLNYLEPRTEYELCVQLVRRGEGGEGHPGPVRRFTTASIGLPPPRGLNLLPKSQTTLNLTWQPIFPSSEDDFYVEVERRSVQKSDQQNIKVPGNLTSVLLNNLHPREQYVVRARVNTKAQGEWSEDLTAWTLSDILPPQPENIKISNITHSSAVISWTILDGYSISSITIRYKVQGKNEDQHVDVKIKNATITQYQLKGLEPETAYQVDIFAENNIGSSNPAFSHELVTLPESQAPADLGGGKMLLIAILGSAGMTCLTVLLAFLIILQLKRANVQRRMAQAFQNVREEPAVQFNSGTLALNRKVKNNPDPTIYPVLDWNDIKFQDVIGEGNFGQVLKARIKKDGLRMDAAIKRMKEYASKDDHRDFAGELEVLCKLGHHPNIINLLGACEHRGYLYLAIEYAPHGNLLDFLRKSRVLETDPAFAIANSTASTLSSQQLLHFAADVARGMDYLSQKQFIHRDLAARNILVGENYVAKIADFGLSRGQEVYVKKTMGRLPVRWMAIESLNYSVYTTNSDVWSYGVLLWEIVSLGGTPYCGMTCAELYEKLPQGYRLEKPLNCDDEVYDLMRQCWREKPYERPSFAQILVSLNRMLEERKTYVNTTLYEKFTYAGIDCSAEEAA
Experimental: NVS_ENZ_hTie2 is a biochemical, single-readout assay that uses extracted gene-proteins in a cell-free assay. Measurements were taken 1 hour after chemical dosing in a 384-well plate.NVS_ENZ_hTie2 is one of one assay component(s) measured or calculated from the NVS_ENZ_hTie2 assay. It is designed to make measurements of enzyme activity, a form of enzyme reporter, as detected with fluorescence intensity signals by Fluorescence and electrophoretic mobility shift technology.Data from the assay component NVS_ENZ_hTie2 was analyzed into 1 assay endpoint. This assay endpoint, NVS_ENZ_hTie2, was analyzed in the positive analysis fitting direction relative to DMSO as the negative control and baseline of activity. Using a type of enzyme reporter, loss-of-signal activity can be used to understand changes in the enzymatic activity as they relate to the gene TEK. Furthermore, this assay endpoint can be referred to as a primary readout, because this assay has produced multiple assay endpoints where this one serves a enzymatic activity function. To generalize the intended target to other relatable targets, this assay endpoint is annotated to the kinase intended target family, where the subfamily is receptor tyrosine kinase.
Binding assays used specific radioligands (tritiated, iodinated) with non-radioactive competitive displacement ligands in agonist or antagonist protocols (as indicated) and various reference compounds and inhibitors to titrate specific binding to receptors and transporters. Most enzyme assays (CYPs, kinases, phosphatases, proteases, HDACs) used recombinant protein and specific substrates (fluorescence mostly, some colorimetric and radioactive) and inhibitors, followed by a biochemical separation of substrate and product. All assays for the biochemical HTS were initially run in duplicate at a single concentration (10 uM for CYP450 assays and 25 uM for all others). Assay-chemical combinations meeting a pre-defined threshold (e.g., 30% inhibition and other criteria defined below) were then run in singleton concentration-response format with maximum concentration of 20 uM for CYPs and 50 uM for all others. Each assay was run with positive and negative controls, and concurrent controls on every plate. The follow-up (secondary) screen tested active chemical-pairs in concentration series, as well as a few additional assays not tested in the primary screen, some selected negative inactives, and several cases re-run in the concentration series for confirmatory purposes.
With `O=S(=O)(O)C(F)(F)C(F)(F)C(F)(F)C(F)(F)C(F)(F)C(F)(F)C(F)(F)C(F)(F)F` the AC50 was 8.09 µM (active) and 6.38 µM (active) and 5.3 µM (active).
`Oc1cc(Cl)ccc1Oc1ccc(Cl)cc1Cl` was tested, and the outcome was “inactive”.
For `Cc1cc(C)nc(NC(=O)NS(=O)(=O)c2ccccc2C(=O)OC2COC2)n1`, the outcome was “inactive”.
In the case of `CC[C@H](C)[C@H]1O[C@]2(C=C[C@@H]1C)C[C@@H]1C[C@@H](C/C=C(\C)[C@@H](O[C@H]3C[C@H](OC)[C@@H](O[C@H]4C[C@H](OC)[C@@H](O)[C@H](C)O4)[C@H](C)O3)[C@@H](C)/C=C/C=C3\CO[C@@H]4[C@H](O)C(C)=C[C@@H](C(=O)O1)[C@]34O)O2` (tested in a mixture with another compound), the AC50 is reported as 36.1 µM (active).
With `CC(C)OC(=O)Nc1cccc(Cl)c1` the outcome was “inactive”.
In the case of `CNC(=O)CSP(=S)(OC)OC`, the outcome is reported as “inactive”.
In the case of `CC(C)(C)C(O)C(Oc1ccc(Cl)cc1)n1cncn1` (stereo not given), the outcome is reported as “inactive”.
`O=C(O)C(F)(F)C(F)(F)C(F)(F)C(F)(F)C(F)(F)C(F)(F)C(F)(F)F` was tested, and the AC50 was 13.7 µM (active).
`OCCOc1ccccc1` was tested, and the outcome was “inactive”.
For `O=C(NC(=O)c1c(F)cccc1F)Nc1ccc(OC(F)(F)C(F)OC(F)(F)F)c(Cl)c1` (stereo not given), the outcome was “inactive”.
